# PubChem BioAssay (NCATS)
# Inconclusive results are not listed. The source made the active and inactive calls. Unless noted, the rule behind the calls is not given here.
# Experiments:
# [1] = Immunotoxin (HA22) sensitization/mitigation study. Vehicle arm (PBS) (AID 1159510); conditions: cancer cells viability with PBS vehicle (HA22 study); series mostly up to 46.1 µM; note: potency is the fitted concentration of half-maximal effect
# [2] = Immunotoxin (SS1P) sensitization/mitigation study. Vehicle arm (DMEM) (AID 1159513); conditions: cell viability with vehicle (DMEM); series mostly up to 46.1 µM; note: potency is the fitted concentration of half-maximal effect
# [3] = High-throughput drug toxicity screening in the BPDCN cell line Gen2.2 (AID 1224824); conditions: Gen2.2 BPDCN cells; at 45.8 µM (top of the series);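 note: cells exposed to compounds for 48 h before reading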
# How it was run: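 CellTiter-Glo luminescence read after 48 h compound exposure at 37 C defines viability; percent activity set with DMSO as 100% and bortezomib (9.2 uM final) as 0%. 500 exponentially growing cells per well, RPMI plus 10% FBS.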
# [4] = High-throughput drug toxicity screening in the BPDCN cell line Cal-1 (AID 1224825); conditions: Cal-1 BPDCN cell viability, qHTS; at 45.8 µM (top of the series)
# How it was run: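 Exponentially growing Cal-1 cells, 500 per well in phenol red-free RPMI with 10% FBS, were exposed to compounds for 48 h at 37 °C, 5% CO2. Viability was read by CellTiter-Glo luminescence and normalised to DMSO (100%) and 9.2 uM bortezomib (0%).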
# [5] = qHTS assay for measurement of the activity of small molecule inhibitors on Zika virus induced Caspase-3 activity in human iPSC derived neural progenitor cells (hNPCs) (AID 1224857; active = well fitted curve in the direction sought with a large enough effect; an effect the other way counts as inactive or inconclusive; note: % of control where 0% means no effect; nearly all actives have a fitted effect of over 65% in size); conditions: hNPCs ZIKV-induced caspase-3/7, Caspase-Glo luminescence, 6 h; series mostly up to 45.7 µM
# How it was run: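 Pretreat hNPCs with compound 1 h; infect ZIKV 2 FFU/cell; 6 h 37 C, 5% CO2; Caspase-Glo 3/7, 30 min RT; luminescence; normalize to no-virus and virus-only wells.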
# [6] = qHTS assay for measurement of the activity of small molecule inhibitors on Zika virus induced Caspase-3 activity in human astrocytoma cells (AID 1224859; active = well fitted curve in the direction sought with a large enough effect; an effect the other way counts as inactive or inconclusive;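 note: plate controls were ZIKV-infected untreated cells for no effect and uninfected cells for full effect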); conditions: SNB-19 ZIKV-induced caspase-3/7, luminescence, 6 h; series mostly up to 45.7 µM
# How it was run: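 Human SNB-19 astrocytoma cells in RPMI 1640 with 10% FBS receive compound one hour ahead of Zika virus at 2 FFU/cell. After 6 h infection, caspase-3/7 activity is detected by Caspase-Glo luminescence.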
# [7] = qHTS Screen of the MIPE 4.0 Collection Against Ewings Sarcoma (RDES) (AID 1259252; active = well fitted curve in the direction sought with a large enough effect; an effect the other way counts as inactive or inconclusive; note: potency is the fitted concentration of half-maximal effect; nearly all actives have a fitted effect of over 35% in size); conditions: RD-ES Ewing sarcoma viability, CellTiter-Glo, 48 h; series mostly up to 45.8 µM
# How it was run: (§1)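 Measured: ATP luminescence (CellTiter-Glo) 10 min after reagent addition, following 48 h drug treatment. Relative luciferase units converted to percent activity, with no-cell wells as full and DMSO wells as zero inhibition.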
# [8] = qHTS Screen of the MIPE 4.0 Collection Against Ewings Sarcoma (TC71) (AID 1259253; active = well fitted curve in the direction sought with a large enough effect; an effect the other way counts as inactive or inconclusive; note: potency is the fitted concentration of half-maximal effect; nearly all actives have a fitted effect of over 40% in size); conditions: TC71 Ewing sarcoma viability, CellTiter-Glo, 48 h; series mostly up to 45.8 µM
# How it was run: as §1
# [9] = qHTS Screen of the MIPE 4.0 Collection Against Ewings Sarcoma (EW8) (AID 1259255; active = well fitted curve in the direction sought with a large enough effect; an effect the other way counts as inactive or inconclusive; note: potency is the fitted concentration of half-maximal effect; nearly all actives have a fitted effect of over 35% in size); conditions: EW8 Ewing sarcoma viability, CellTiter-Glo, 48 h; series mostly up to 45.8 µM
# How it was run: as §1
# [10] = qHTS Screen of the MIPE 4.0 Collection Against Ewings Sarcoma (TC32) (AID 1259256; active = well fitted curve in the direction sought with a large enough effect; an effect the other way counts as inactive or inconclusive; note: potency is the fitted concentration of half-maximal effect; nearly all actives have a fitted effect of over 45% in size); conditions: TC32 Ewing sarcoma viability, CellTiter-Glo, 48 h; series mostly up to 45.8 µM
# How it was run: as §1
# [11] = Identifying Small Molecule Inhibitors of Pancreatic Cancer Stem Cells (SN12C, Adherent) (AID 1259358; active = well fitted curve in the direction sought with a large enough effect; an effect the other way counts as inactive or inconclusive;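 note: potency is the fitted concentration of half-maximal effect; cell survival measured after 48 h of compound exposure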); conditions: viability/growth inhibition; series mostly up to 46.1 µM
# How it was run: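 After a 4 h attachment period, compounds were pinned into wells and cultures held 48 h under standard incubator conditions. Viability was then measured as CellTiter-Glo luminescence following 10 min at room temperature.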
smiles,measurement,setting,value
CC(=O)OCCN1C(=O)c2c(C)nc3ccc(S(=O)(=O)N4CCOCC4)cc3c2C1=O,Potency,[1],inactive
same,Potency,[2],inactive
CN(C)CC=CC(=O)Nc1cc2c(Nc3ccc(F)c(Cl)c3)ncnc2cc1O[C@H]1CCOC1,Potency,[1],1.48 µM (active)
same,Potency,[2],6.62 µM (active)
Cc1ccc(NC(=O)c2ccc(CN3CCN(C)CC3)cc2)cc1Nc1nc(-c2cccnc2)cs1,Potency,[1],20.9 µM (active)
same,Potency,[2],23.5 µM (active)
O=C(O)c1ccc2c(c1)nc(Nc1cccc(Cl)c1)c1ccncc12,Potency,[1],5.26 µM (active)
same,Potency,[2],11.8 µM (active)
Nc1ccccc1NC(=O)c1ccc(CNc2nccc(-c3cccnc3)n2)cc1,Potency,[1],0.132 µM (active)
same,Potency,[2],0.187 µM (active)
C[C@]1(CO)CN(c2cc(C(=O)Nc3ccc4c(c3)-c3c(c(C(N)=O)nn3-c3ccc(F)cc3)CC4)c(Cl)cn2)C[C@@]1(C)CO,Potency,[1],3.32 µM (active)
same,Potency,[2],16.6 µM (active)
Cn1cc(-c2[nH]c3cc(NC(=O)[C@H](N)C4CCCCC4)cc4c3c2C=NNC4=O)cn1,Potency,[1],0.59 µM (active)
same,Potency,[2],1.87 µM (active)
CCC(=O)N[C@H]1CC[C@H](C(=O)N(C)c2ccc(-c3nc4ccccc4o3)cc2)C1,Potency,[1],7.43 µM (active)
same,Potency,[2],7.43 µM (active)
Cc1n[nH]c(C)c1Cc1sc2c(c1C(=O)N1C[C@H](O)CO1)c(=O)n(C)c(=O)n2CC(C)C,Potency,[1],0.0019 µM (active)
same,Potency,[2],inactive
COC(=O)C1=C(C)NC(C)=C(C(=O)OCCCN2CCC(c3ccccc3)(c3ccccc3)CC2)[C@H]1c1cccc([N+](=O)[O-])c1,Potency,[1],16.6 µM (active)
same,Potency,[2],26.4 µM (active)
OC[C@H](Cc1ccccc1)Nc1nc(Oc2ccc3c(c2)CCC3)nc2c1ncn2Cc1ccc(-c2ccccc2)cc1,Potency,[1],10.5 µM (active)
same,Potency,[2],13.2 µM (active)
O=C(C=Cc1c(C(=O)O)[nH]c2cc(Cl)cc(Cl)c12)Nc1ccccc1,Potency,[1],inactive
same,Potency,[2],inactive
CC(C)C(=O)Nc1ncc(-c2cc(C(F)F)nn2-c2c(Cl)cccc2Cl)s1,Potency,[1],11.8 µM (active)
same,Potency,[2],18.7 µM (active)
CC(C)c1ccc(Cn2ccc3c4c(N)nc(NC5CC5)nc4ccc32)cc1,Potency,[1],3.32 µM (active)
same,Potency,[2],0.935 µM (active)
CCCCCN(CCC12CC3CC(CC(C3)C1)C2)C(=O)NCCCc1ccncc1,Potency,[1],11.8 µM (active)
same,Potency,[2],23.5 µM (active)
O=C(C=Cc1ccc(/C=C/C(=O)Nc2ccc(C3=NCCN3)cc2)cc1)Nc1ccc(C2=NCCN2)cc1,Potency,[1],inactive
same,Potency,[2],inactive
COc1ncc(-c2ccc3nccc(-c4ccnnc4)c3c2)cc1NS(=O)(=O)c1ccc(F)cc1F,Potency,[1],0.418 µM (active)
same,Potency,[2],0.235 µM (active)
Cc1ccc(F)c(NC(=O)Nc2ccc(-c3cccc4[nH]nc(N)c34)cc2)c1,Potency,[1],5.26 µM (active)
same,Potency,[2],13.2 µM (active)
Cc1cc([C@@H](C)Nc2ccccc2C(=O)O)c2nc(N3CCOCC3)cc(=O)n2c1,Potency,[1],14.8 µM (active)
same,Potency,[2],20.9 µM (active)
Cn1cc(-c2ccc3nnc(Sc4ccc5ncccc5c4)n3n2)cn1,Potency,[1],inactive
same,Potency,[2],inactive
O=c1[nH]nc(Sc2ncc([N+](=O)[O-])s2)n1-c1ccc2c(c1)OCCO2,Potency,[1],0.264 µM (active)
same,Potency,[2],20.9 µM (active)
CN(c1ncccc1CNc1nc(Nc2ccc3c(c2)CC(=O)N3)ncc1C(F)(F)F)S(C)(=O)=O,Potency,[1],1.48 µM (active)
same,Potency,[2],2.96 µM (active)
CC(C)c1ccc2c(c1)c(SC(C)(C)C)c(CC(C)(C)C(=O)O)n2Cc1ccc(Cl)cc1,Potency,[1],13.2 µM (active)
same,Potency,[2],11.8 µM (active)
COc1ccccc1-c1cccc(-c2c(O)c3cc(C#N)c(Cl)cc3[nH]c2=O)c1,Potency,[1],inactive
same,Potency,[2],inactive
NC(=O)Nc1cc(-c2cccc(F)c2)sc1C(=O)N[C@H]1CCCNC1,Potency,[1],0.105 µM (active)
same,Potency,[2],0.59 µM (active)
Cc1cn2c(-c3cn[nH]c3)cnc2c(Nc2ccc(C(=O)N3CCNCC3)cc2F)n1,Potency,[1],18.7 µM (active)
same,Potency,[2],13.2 µM (active)
CCC1(O)CC2CN(CCc3c([nH]c4ccccc34)[C@@](C(=O)OC)(c3cc4c(cc3OC)N(C=O)[C@H]3[C@](O)(C(=O)OC)[C@H](OC(C)=O)[C@]5(CC)C=CCN6CC[C@]43[C@@H]65)C2)C1 (stereo not given in full),Potency,[1],0.0017 µM (active)
same,Potency,[2],0.0033 µM (active)
CC(=O)OCC(=O)[C@@]1(O)[C@H](C)C[C@H]2[C@@H]3C=C(C)C4=Cc5c(cnn5-c5ccccc5)C[C@]4(C)[C@@H]3[C@@H](O)C[C@@]21C,Potency,[1],1.32 µM (active)
same,Potency,[2],26.4 µM (active)
COc1cc2c(cc1OC)CC(=O)N(CCCN(C)C[C@H]1Cc3cc(OC)c(OC)cc31)CC2,Potency,[1],inactive
same,Potency,[2],inactive
O=C(O)c1ccc(-c2cc3cccnc3c(-c3ccc4nonc4c3)n2)cc1,Potency,[1],inactive
same,Potency,[2],inactive
Cc1c(C(=O)Nc2ccc(N3C[C@@H](C)O[C@@H](C)C3)nc2)cccc1-c1ccc(OC(F)(F)F)cc1,Potency,[1],20.9 µM (active)
same,Potency,[2],23.5 µM (active)
CCCCCCCCCCCCCC(=O)N[C@H](CO)[C@H](O)c1ccc([N+](=O)[O-])cc1,Potency,[1],16.6 µM (active)
same,Potency,[2],23.5 µM (active)
O=C(Nc1cc(C(F)(F)F)cc(C(F)(F)F)c1)c1cc(Cl)ccc1O,Potency,[1],0.166 µM (active)
same,Potency,[2],0.0662 µM (active)
Cc1ccc(NC(=O)c2cccc(C(C)(C)C#N)c2)cc1Nc1ccc2ncn(C)c(=O)c2c1,Potency,[1],23.5 µM (active)
same,Potency,[2],20.9 µM (active)
C[C@@H]1C[C@H]2[C@@H]3CCC4=CC(=O)C=C[C@]4(C)C3(F)[C@@H](O)C[C@]2(C)[C@@]1(O)C(=O)CO (stereo not given in full),Potency,[1],0.059 µM (active)
same,Potency,[2],inactive
Cc1nc(N)sc1-c1ccnc(Nc2ccc(N3CCOCC3)cc2)n1,Potency,[1],5.9 µM (active)
same,Potency,[2],18.7 µM (active)
CCN(CC)CCCCNc1ncc2cc(-c3cc(OC)cc(OC)c3)c(NC(=O)NC(C)(C)C)nc2n1,Potency,[1],20.9 µM (active)
same,Potency,[2],20.9 µM (active)
Cc1cc(Nc2cc(N3CCN(C)CC3)nc(Sc3ccc(NC(=O)C4CC4)cc3)n2)n[nH]1,Potency,[1],7.43 µM (active)
same,Potency,[2],18.7 µM (active)
Cc1cccc(C=NNc2cc(N3CCOCC3)nc(OCCc3ccccn3)n2)c1,Potency,[1],4.69 µM (active)
same,Potency,[2],20.9 µM (active)
Nc1ccccc1NC(=O)c1ccc(CNC(=O)OCc2cccnc2)cc1,Potency,[1],0.526 µM (active)
same,Potency,[2],5.9 µM (active)
COc1cc(=C2C=c3ccccc3=N2)[nH]c1=Cc1[nH]c(C)cc1C,Potency,[1],0.187 µM (active)
same,Potency,[2],6.62 µM (active)
COCCNCCCn1c(C(=O)CF)c(-c2ccc(C)cc2)c2c(N)ncnc21,Potency,[1],inactive
same,Potency,[2],inactive
COc1c(Cl)cc2c([nH]c3cnccc32)c1NC(=O)c1cccnc1C,Potency,[1],inactive
same,Potency,[2],inactive
COc1cccc2cc(-c3nc(C4CCC(C(=O)O)CC4)n4ncnc(N)c34)[nH]c12 (stereo not given),Potency,[1],6.62 µM (active)
same,Potency,[2],0.235 µM (active)
COc1ccc(-c2ccc3c(N4CCOCC4)nc(N4C[C@@H](C)O[C@@H](C)C4)nc3n2)cc1CO,Potency,[1],1.48 µM (active)
same,Potency,[2],0.105 µM (active)
Cc1cn(-c2cc(NC(=O)c3ccc(C)c(Nc4nccc(-c5cccnc5)n4)c3)cc(C(F)(F)F)c2)cn1,Potency,[1],14.8 µM (active)
same,Potency,[2],26.4 µM (active)
CC(C)C[C@H](NC(=O)CNC(=O)c1cc(Cl)ccc1Cl)B(O)O,Potency,[1],0.0187 µM (active)
same,Potency,[2],0.118 µM (active)
COc1cc(Nc2ncc3c(n2)-c2ccc(Cl)cc2C(c2c(F)cccc2OC)=NC3)ccc1C(=O)O,Potency,[2],inactive
COc1ccc2c(c[n+](C)c3c4cc5c(cc4ccc23)OCO5)c1OC,Potency,[1],1.32 µM (active)
same,Potency,[2],8.33 µM (active)
same,"cell viability, % of control (lower = more cytotoxic)",[3],7.65%
same,viability (% of control),[4],3.4%
same,Potency,[5],inactive
same,Potency,[6],inactive
same,Potency,[7],4.69 µM (active)
same,Potency,[8],9.35 µM (active)
same,Potency,[9],7.43 µM (active)
same,Potency,[10],8.33 µM (active)
same,Potency,[11],20.9 µM (active)
C=CCON=C(C[C@H]1O[C@@H]2O[C@]3(C)CC[C@@H]4[C@H](C)CC[C@@H]([C@H]1C)[C@@]24OO3)[C@H]1O[C@@H]2O[C@]3(C)CC[C@H]4[C@H](C)CC[C@@H]([C@@H]1C)[C@@]24OO3,Potency,[1],0.0166 µM (active)
same,Potency,[2],0.235 µM (active)
same,"cell viability, % of control (lower = more cytotoxic)",[3],19.7%
same,viability (% of control),[4],23.2%
same,Potency,[5],inactive
same,Potency,[6],inactive
same,Potency,[7],0.469 µM (active)
same,Potency,[8],0.418 µM (active)
same,Potency,[9],0.296 µM (active)
same,Potency,[11],0.0935 µM (active)
COc1cc2c(cc1OC)[C@@H]1C(=O)c3ccc4c(c3O[C@@H]1CO2)C=CC(C)(C)O4,Potency,[2],4.18 µM (active)
O=C1CCCC2=C1C(c1[nH]ncc1Cl)N=C(Nc1nc3ccccc3o1)N2 (stereo not given),Potency,[2],inactive
Cc1cnc(Nc2ccc(OCCN3CCCC3)cc2)nc1Nc1cccc(S(=O)(=O)NC(C)(C)C)c1,Potency,[2],inactive
COCCn1c2c([n+](Cc3cnccn3)c1C)C(=O)c1ccccc1C2=O,Potency,[2],0.0037 µM (active)
